Ecoli WT expand: growth inhibitors of E. coli BW25113 wild type; AID 710; hit rate 0.15% among 98,000; growth inhibition, % at 100 µM; OD600 absorbance;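 active = growth inhibition above about 50% at one test dose, limit read from the data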;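 also: growth measured after 20 h incubation at 37 °C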
Cav32 inh: inhibitors of human Cav3.2 T-type calcium channel; hit rate 4% among 100,000; AID 449739; O95180; B-score at 10 µM; Cav3.2-expressing cells, Fluo-4 calcium fluorescence FDSS; stronger effect = lower value;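 active = single-dose well whose peak fluorescence ratio is a statistical outlier from its plate by either plate-standardised score or position-corrected B-score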
CD11b adhes enh: increases human CD11b/CD18 adhesion to fibrinogen | activation, % at 10 µM | hit rate 0.07% among 93,000 | K562 CD11b/CD18 adhesion to fibrinogen, ATPlite luminescence;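 active = 10 µM primary screen giving 50% or more activity, confirmed by 40% or more on retest at that dose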
Target sequence (P05107 whole entry, looked up, other chains not shown): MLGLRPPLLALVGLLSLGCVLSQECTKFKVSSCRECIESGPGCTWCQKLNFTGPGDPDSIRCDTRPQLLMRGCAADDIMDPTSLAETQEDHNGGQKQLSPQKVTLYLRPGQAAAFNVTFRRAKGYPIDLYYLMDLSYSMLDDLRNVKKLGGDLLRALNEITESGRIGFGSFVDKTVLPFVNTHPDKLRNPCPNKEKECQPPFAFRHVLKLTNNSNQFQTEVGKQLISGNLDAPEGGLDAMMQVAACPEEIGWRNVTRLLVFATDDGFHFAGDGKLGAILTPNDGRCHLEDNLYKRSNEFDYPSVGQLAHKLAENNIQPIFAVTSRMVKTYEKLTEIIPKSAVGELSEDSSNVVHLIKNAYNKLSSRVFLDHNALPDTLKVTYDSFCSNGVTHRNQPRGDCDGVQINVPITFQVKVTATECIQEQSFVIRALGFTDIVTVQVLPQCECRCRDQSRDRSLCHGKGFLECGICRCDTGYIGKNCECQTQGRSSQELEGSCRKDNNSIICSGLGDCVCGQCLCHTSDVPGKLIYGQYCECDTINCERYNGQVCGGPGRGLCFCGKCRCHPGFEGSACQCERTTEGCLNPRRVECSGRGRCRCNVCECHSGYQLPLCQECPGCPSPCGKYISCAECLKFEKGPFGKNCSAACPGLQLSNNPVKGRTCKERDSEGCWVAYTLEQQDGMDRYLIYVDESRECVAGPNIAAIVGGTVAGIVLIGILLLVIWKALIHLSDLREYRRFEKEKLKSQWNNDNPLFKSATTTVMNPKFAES
CD11b adhes inh: inhibitors of human CD11b/CD18 binding to fibrinogen; P05107+P11215; AID 1497; inhibition, % at 10 µM; K562 CD11b/CD18 adhesion to fibrinogen, ATPlite luminescence; Mn2+ added to activate the integrin; hit rate 0.54% among 93,000;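 active = primary inhibition of 50% or more at 10 µM, then 40% or more on retest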
Large screens that a line does not name were inactive. The full list was thinned out, with hits kept by preference.

Cc1cc(=O)n2[nH]cc(C(=O)O)c2n1	none (no result: Ecoli WT expand, CD11b adhes enh, CD11b adhes inh)
COc1ccc(-n2c(Cc3cccn3C)nnc2SCC(N)=O)cc1	none
CC(C)(C)NC(NC(=O)Cc1ccccc1)C(Cl)(Cl)Cl (centres undefined)	none (no result: CD11b adhes enh, CD11b adhes inh)
O=C(Nc1ccc(Cl)c(Cl)c1)N1CCSC1c1ccco1 (centres undefined)	Cav32 inh -7.68
Cc1cccc(NC(=O)Cn2c(=O)n(Cc3ccco3)c(=N)c3c4c(sc32)COC(C)(C)C4)c1	Cav32 inh -4.2
Cc1c(C(=O)NCc2ccc3c(c2)OCO3)oc2ccccc12	Cav32 inh -5.6 (no result: Ecoli WT expand, CD11b adhes enh, CD11b adhes inh)
O=C(Nc1ccn(Cc2ccc(Cl)cc2)n1)c1ccc2c(c1)OCO2	none
COc1ccc(COc2cc(-c3cccc(OC)c3)nc3ccc(NC(=O)C(C)C)cc23)cc1	none (no result: Ecoli WT expand, CD11b adhes enh, CD11b adhes inh)
Oc1ccc(-c2[nH]nc(-c3ccccc3)c2-c2nc3ccccc3[nH]2)cc1	Cav32 inh -5.5
CC(C)N(Cc1nc(-c2ccccc2)no1)C(=O)COc1ccccc1	none
CC(C)=CCc1c(O)c(CC=C(C)C)c2c(c1O)-c1cc(O)c(O)cc1CC2	none (no result: Ecoli WT expand, CD11b adhes enh, CD11b adhes inh)
O=c1c2ccccc2c(C=NC2CCS(=O)(=O)C2)c(O)n1-c1ccccc1 (centres undefined)	none
COc1ccc(OC)c(C2C(C(=O)Nc3nc4ccccc4s3)=C(C)NC3=C2C(=O)CCC3)c1 (centres undefined)	Cav32 inh -7.5
O=C(N1CCN(c2ccc(F)cc2)CC1)C1(c2cccs2)CCOCC1	none (no result: Ecoli WT expand, Cav32 inh)
CCOC(=O)C1=C(C)NC(=O)NC1c1cn(-c2ccccc2)nc1-c1cccs1 (centres undefined)	none
CNc1oc(-c2ccc(C)cc2)nc1P(=O)(c1ccccc1)c1ccccc1	Cav32 inh -4.32 (no result: CD11b adhes enh, CD11b adhes inh)
CC(=O)Nc1ccc(NC(=O)CSc2nccn2Cc2ccccc2)cc1	none
COC(=O)c1c(-c2ccccc2)csc1N	none
COc1ccccc1CNc1cc(CSc2ccc(Cl)cc2)nc(C)n1	none
Cc1ccc(S(=O)(=O)Nc2nc3ccccc3nc2NCc2ccc3c(c2)OCO3)cc1C	none (no result: Ecoli WT expand, Cav32 inh)
CCCN1C(=O)/C(=N\OCC(=O)NC23CC4CC(CC(C4)C2)C3)c2ccccc21	none (no result: Ecoli WT expand, Cav32 inh)
COc1ccc(CNC(=O)C(c2ccco2)N(C(=O)c2csnn2)c2cccc(C)c2C)cc1 (centres undefined)	none (no result: Ecoli WT expand, CD11b adhes enh, CD11b adhes inh)
CC1=C(C(=O)OCC(Br)(Br)Br)C(c2cccc([N+](=O)[O-])c2)NC(=O)N1CCCC(=O)O (centres undefined)	none (no result: Ecoli WT expand, CD11b adhes enh, CD11b adhes inh)
Cc1cccc(C(=O)N2CCN(c3ccc([N+](=O)[O-])c(N4CCOCC4)c3)CC2)c1	Cav32 inh 3.75 (no result: CD11b adhes enh, CD11b adhes inh)
CCOC(=O)COc1ccc(S(=O)(=O)c2ccc(OCC(=O)OCC)cc2)cc1	Cav32 inh -6.1
Cn1cccc1Cc1nnc(SCC(=O)Nc2ccccc2F)n1-c1ccc(F)cc1	none
CCO[C@@H]1OC(C(=O)O)=C[C@H](c2ccc(Br)cc2)[C@H]1CCCO	none (no result: Ecoli WT expand, CD11b adhes enh, CD11b adhes inh)
CC(=O)c1ccccc1OCCn1nnc(-c2ccc(C)cc2)n1	Cav32 inh -5.1 (no result: Ecoli WT expand, CD11b adhes enh, CD11b adhes inh)
COc1ccc(C(=O)C[n+]2ccc(-c3nnc4n3CCC4)cc2)cc1	none (no result: Ecoli WT expand, Cav32 inh)
CCC(C)NS(=O)(=O)c1ccc(S(=O)(=O)N(CCc2ccc(OC)c(OC)c2)Cc2cccs2)cc1 (centres undefined)	none (no result: Ecoli WT expand, Cav32 inh)
O=C(CSc1nc2ccccc2[nH]1)Nc1ccc(F)c(F)c1	Cav32 inh -4.37
COc1ccc(CNC(=O)C2CCCN(S(=O)(=O)c3cc(C)ccc3OC)C2)cc1 (centres undefined)	Cav32 inh -3.3
CCC(C)(C(=O)NC1CCCCC1)N(Cc1ccco1)C(=O)Cc1cccs1 (centres undefined)	Cav32 inh -4.7 (no result: CD11b adhes enh, CD11b adhes inh)
COc1ccccc1-c1c(C(F)(F)F)oc2cc(OCC(=O)Nc3cc(C)ccc3C)ccc2c1=O	none (no result: Ecoli WT expand, Cav32 inh)
CCN(CC)S(=O)(=O)c1ccc2oc(C(=O)NCc3ccc(F)cc3)c(C)c2c1	Cav32 inh -6.8
COc1ccc(OC)c(NC(=O)c2ccc3nc(-c4ccccc4)c(-c4ccccc4)nc3c2)c1	none (no result: Ecoli WT expand, Cav32 inh)
COc1ccc(OC)c(/C(O)=C/C(=O)C(=O)Nc2cc(C)cc(C)c2)c1	Cav32 inh -9.1
OCC1CCCN(c2nc(CN3CCCCC3)nc3scc(-c4ccccc4)c23)C1 (centres undefined)	none (no result: Ecoli WT expand, Cav32 inh)
Cc1ccc(Cn2c(SCC(=O)N/N=C/c3ccc(C)o3)nc3ccccc32)cc1	Cav32 inh -10.1
CC(C)N(C(=O)CSc1nn2c(=O)c(C(C)(C)C)nnc2s1)c1ccccc1	Cav32 inh -10
O=C(NCc1ccc2c(c1)OCO2)C12CN(Cc3ccccc3)CC1C(c1cccc([N+](=O)[O-])c1)=NO2 (centres undefined)	none
Cc1ccc(S(=O)(=O)Nc2ccccc2-c2ccccc2)cc1	Cav32 inh -5.8 (no result: CD11b adhes enh, CD11b adhes inh)
CC(NC(=O)CSc1nc2sc3c(c2c(=O)n1-c1ccccc1)CCCC3)c1ccccc1 (centres undefined)	Cav32 inh -6.49 (no result: Ecoli WT expand, CD11b adhes enh, CD11b adhes inh)
CCOC(=O)CN1C=C(c2ccc3ccccc3n2)C(C[N+](=O)[O-])c2ccccc21 (centres undefined)	Cav32 inh -4.9
O=C(CN1CCN(c2ccccn2)CC1)Nc1ccc(Cl)c(C(F)(F)F)c1	none
O=C1CSC(c2cn(-c3ccccc3)nc2-c2cccs2)N1CC1CCCO1 (centres undefined)	Cav32 inh -5
Cc1ccc2cc(C(c3nnnn3C3CCCC3)N3CCN(c4ccccc4)CC3)c(=O)[nH]c2c1 (centres undefined)	Cav32 inh -6.1
C(=N\N1CCN(Cc2cccc3ccccc23)CC1)/c1cccnc1	none
Cc1ccnc(NC(=O)CCC(=O)N(CC(=O)NC2CCCCC2)c2ccc3c(c2)OCO3)c1	Cav32 inh -4.46 (no result: Ecoli WT expand)
COc1ccccc1N1CCN(CC(=O)Nc2ccc(Cl)c(C(F)(F)F)c2)CC1	Cav32 inh -4.2 (no result: Ecoli WT expand, CD11b adhes enh, CD11b adhes inh)
CCN(CC)C(=O)C(=O)N/N=C/c1ccc(C(=O)O)cc1	none (no result: Ecoli WT expand, Cav32 inh)
O=C(c1ccccc1)N1CCN2C(=O)c3ccccc3C12c1ccc(Cl)cc1 (centres undefined)	Cav32 inh -8.39
COC(=O)c1ccc(Cl)c(NS(=O)(=O)c2ccc3c(c2)OCCO3)c1	Cav32 inh -5.39
CCCn1c(NCc2cc(OC)ccc2OC)nc2ccccc21	Cav32 inh -4.8
CCc1ccccc1NC(=O)c1cc2sccc2n1C	Cav32 inh -2.43
O=C(/C=C/c1cccc(OCc2ccccc2)c1)c1cccnc1	none (no result: Ecoli WT expand, Cav32 inh)
CC(C)C(C)NC(=O)CSc1nc2scc(-c3ccco3)c2c(=O)n1-c1ccccc1 (centres undefined)	Cav32 inh -5.36
CS(=O)(=O)N1c2ccccc2[C@]2([C@@]34C[C@H]5C(=O)N[C@@H](Cc6ccccc6)C(=O)N5[C@@H]3N(S(C)(=O)=O)c3ccccc34)C[C@H]3C(=O)N[C@@H](Cc4ccccc4)C(=O)N3[C@H]12	none (no result: Ecoli WT expand, CD11b adhes enh, CD11b adhes inh)
Cc1c(C(=O)NC2CCCc3ccccc32)oc2ccc(S(=O)(=O)N3CCCC3)cc12 (centres undefined)	none
Cc1ccc(CN2CCN(CC3CC4C=CC3C4)CC2)cc1 (centres undefined)	none (no result: Cav32 inh)
CC(C)C(C)(C#N)NC(=O)CSc1nc2scc(-c3ccco3)c2c(=O)n1-c1ccccc1 (centres undefined)	Cav32 inh -5.08
O=C(CSc1nc(C2CC2)nc2ccccc12)N1c2ccccc2Sc2ccc(C(F)(F)F)cc21	none
CN(C)CCNC(=O)/C=N/O	none (no result: Ecoli WT expand, Cav32 inh)
COc1cccc(CNc2cc(CSc3ccc(Cl)cc3)nc(C)n2)c1	Cav32 inh -8.2
Cc1ccc([N+](=O)[O-])cc1N=C(c1cccc(Br)c1)N1CCOCC1	Cav32 inh -4.07
CCN(C(=O)c1ccc(C(C)(C)C)cc1)c1nnc(Cn2nnc3ccccc32)s1	Cav32 inh -8, CD11b adhes inh 99
